The text below walks through data of PubChem BioAssay.

Test [1] has as its system Human papillomavirus type 1a protein E7 (residues 44-93). In words: HPV1a E7 fragment binders on microarrays, primary screen, biochemical, small-molecule microarray, residues 44-93, 635 nm fluorescence (AID 1108).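 Further: E7 fragment applied at 1 µg/mL in TBST for 1 h at 4 C; score combines spot fluorescence with its signal to noise ratio.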 The note with it: small-molecule microarray binding, fluorescence 635 nm; higher = more signal.
A short description of test [2]: modulators of HCV replicon luciferase signal, primary screen, HCV replication inhibitor project, Huh7 cells, luciferase reporter (AID 1109).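 Further: huh7 hepatoma cells harbouring a luciferase neomycin HCV replicon reporter; luciferase luminescence as measure of HCV replicon replication; test concentration not given here.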 The note with it: 48 h, higher = more signal.
Test [3] has as its target Left-right determination factor 2 (Homo sapiens) (UniProt O00292). In words: LEFTY2 binders on small-molecule microarrays, primary screen, biochemical, small-molecule microarray, 635 nm fluorescence scan (AID 1110). Conditions: LEFTY2 binding, higher = more signal.
Test [4] addresses Calmodulin-1 (Homo sapiens) (UniProt P0DP23). In words: CALM1 binders on microarrays, EGTA buffer, profiling panel, biochemical, small-molecule microarray, Cy5-labelled CALM1 (AID 1111).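 Further: labelled calmodulin applied in Tris saline Tween buffer holding calcium plus EGTA and DTT.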 The note with it: Cy5-CALM1 binding fluorescence, higher = more signal.
Test [5] has the same target. In words: calcium-bound CALM1 binders on microarrays, profiling panel, artefact control for SMM control-protein annotation, biochemical, small-molecule microarray, Cy5-labelled CALM1, plus calcium (AID 1112).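 Further: score merges spot fluorescence with signal to noise from triplicate slides.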 The note with it: Cy5-CALM1 binding fluorescence, higher = more signal.
The nature of test [6]: small-molecule microarray binders of probe aWnt5a, primary screen, biochemical, biotinylated probe, 635/667 nm fluorescence (AID 1113).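 Further: score merges 667 nm fluorescence intensity with signal-to-noise per printed feature.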 The note with it: higher = more signal.
Test [7] is described as follows: small-molecule microarray binders of probe aShh, primary screen, biochemical, biotinylated probe, 635/667 nm fluorescence (AID 1114).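 Further: probe is biotin-labelled aShh protein from a stem cell growth factor screen; measures binding of labelled protein to compounds printed on the slide; score merges feature fluorescence at 667 nm with signal-to-noise.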 Conditions: higher = more signal.
Test [8] is described as follows: small-molecule microarray binders of probe aNog, primary screen, biochemical, biotinylated probe, 635/667 nm fluorescence (AID 1115).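 Further: probe is biotinylated aNog protein used at 0.15 µg/mL for 1 h at 4 C; z-score combines 667 nm fluorescence of each spot with its signal to noise.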 The note with it: higher = more signal.
For test [9], the target named is Torsin-1A-interacting protein 1 (Homo sapiens) (UniProt Q5JTV8). In words: LAP1 binders from COS7 cell lysate, primary screen, small-molecule microarray, 635/667 nm fluorescence (AID 1116). The note with it: COS7-hLAP1 lysate binding, 635 nm fluorescence, higher = more signal.
Sequence of Torsin-1A-interacting protein 1 (Homo sapiens) (Q5JTV8 whole entry, looked up): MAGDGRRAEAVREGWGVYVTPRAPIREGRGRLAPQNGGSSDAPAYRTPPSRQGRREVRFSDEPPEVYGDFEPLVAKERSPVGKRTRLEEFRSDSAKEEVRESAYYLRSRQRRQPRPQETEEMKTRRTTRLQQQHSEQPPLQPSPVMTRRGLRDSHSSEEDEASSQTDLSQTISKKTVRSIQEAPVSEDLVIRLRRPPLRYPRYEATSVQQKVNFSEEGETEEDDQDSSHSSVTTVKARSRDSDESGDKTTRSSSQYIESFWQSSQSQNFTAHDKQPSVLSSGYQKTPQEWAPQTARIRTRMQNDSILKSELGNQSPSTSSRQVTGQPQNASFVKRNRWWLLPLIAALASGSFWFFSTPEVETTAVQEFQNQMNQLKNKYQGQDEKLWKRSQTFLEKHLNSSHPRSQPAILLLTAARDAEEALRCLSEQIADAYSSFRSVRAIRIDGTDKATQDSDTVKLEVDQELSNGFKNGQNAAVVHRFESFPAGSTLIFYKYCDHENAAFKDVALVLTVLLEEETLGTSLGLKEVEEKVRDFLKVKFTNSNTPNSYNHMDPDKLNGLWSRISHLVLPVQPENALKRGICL
Test [10] has as its target Alpha-bungarotoxin (Bungarus multicinctus) (UniProt P60615). The test can be described thus: alpha-bungarotoxin binders on microarray, profiling panel, artefact control for SMM control protein annotation, biochemical, small-molecule microarray, Alexa647 label, 635/667 nm fluorescence (AID 1117). The note with it: alpha-BTX-A647 binding fluorescence, higher = more signal.

Structures are written as SMILES.

Sequence of Alpha-bungarotoxin (Bungarus multicinctus) (P60615 whole entry, looked up): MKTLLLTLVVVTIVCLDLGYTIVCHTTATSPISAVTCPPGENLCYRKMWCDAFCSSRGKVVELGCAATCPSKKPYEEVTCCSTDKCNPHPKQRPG
Sequence of Left-right determination factor 2 (Homo sapiens) (O00292 whole entry, looked up): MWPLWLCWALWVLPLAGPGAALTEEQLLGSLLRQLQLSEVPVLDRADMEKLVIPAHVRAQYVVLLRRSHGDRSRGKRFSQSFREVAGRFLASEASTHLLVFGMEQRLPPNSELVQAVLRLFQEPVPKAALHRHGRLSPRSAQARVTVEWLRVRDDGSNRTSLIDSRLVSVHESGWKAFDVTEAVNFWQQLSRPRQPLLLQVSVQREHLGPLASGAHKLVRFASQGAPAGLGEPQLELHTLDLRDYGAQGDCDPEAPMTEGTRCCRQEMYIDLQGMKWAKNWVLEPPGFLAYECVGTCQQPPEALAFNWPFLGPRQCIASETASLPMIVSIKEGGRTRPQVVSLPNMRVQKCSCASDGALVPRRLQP

For the compound `[N-]=[N+]=NCc1ccccc1[C@H]1OC(c2ccc(OCCCO)cc2)=N[C@@]1(Cc1ccccc1N=[N+]=[N-])C(=O)NCc1ccccc1`, the composite z-score in [1] was 0.716; in test [3], -0.334; in test [4], 1.54; in test [5], 0.642; in [6] it was 0.239; in test [7] it was 0.407. In addition, the composite z-score in test [8] amounted to 0.57; in test [9], 0.447; in test [10], 1.71. For the same compound, in [2], the z-score is -2.02.

As to `O=C(CS)NCCCCCNC(=O)[C@H]1C[C@H]2C(=O)N3CCC[C@H]3C(=O)N2[C@H]1c1ccc(O)cc1`, the composite z-score was -0.295 in test [1]; 0.679 in test [3]; 1.45 in test [4]; 1.22 in test [5]; -0.197 in [6]; 0.046 in test [7]. Moreover, the composite z-score in [8] was -0.0207; in [9] it was 2.97; in test [10], -1.3. The z-score in [2] amounted to 0.0187.

Take `C=C(CCCC)/C(=C/C[C@@H](OC(=O)c1ccncc1)c1cccc(OCCO)c1)c1cc(C(=O)OC)ccc1OC`: the composite z-score in test [1] was -0.414; in test [3], 0.725; in test [4], 0.652; in test [5] it was -0.732; in [6], -0.143; in [7] it was -0.138. The values for the composite z-score in test [8], in [9] and in [10] were -0.452, 0.344 and 1.21, respectively. Besides, the z-score in [2] was -2.29.

`O=C1c2ccccc2[C@@]2(Cc3ccccc3N(CC(F)(F)F)C2=O)[C@H](c2ccc(CO)cc2)N1C1CCCCC1`: the composite z-score in test [1] was 0.796; in test [3], 0.542; in [4] it was -0.575; in test [5], 0.017; in [6], -0.0192; in [7] it was -0.0977. The composite z-score in test [8] is -0.369; in test [9] it was 0.415; in test [10], -0.223. Besides, the z-score in [2] is -0.387.

`C=C(CCCC)/C(=C/C[C@H](OC(=O)c1ccncc1)c1cccc(OCCO)c1)c1cc(C(=O)OC)ccc1OC`: the composite z-score is 0.799 in [1]; 0.385 in test [3]; 0.267 in test [4]; -0.784 in [5]; 0.0394 in test [6]; 0.14 in test [7]. In addition, the composite z-score is -0.226 in test [8], 0.516 in test [9] and 0.582 in test [10]. Besides, the z-score in [2] was -2.61.

For `C=C[C@H](OC)[C@@H](OC(=O)Nc1ccc(SC)cc1)c1ccc(OC)c(O)c1`, the composite z-score in test [1] is 0.318; in test [3], -0.784; in test [4] it was -0.414; in test [5] it was 0.319; in [6], -0.176; in test [7], -0.0626. The values for the composite z-score in [8], in test [9] and in test [10] were -0.15, 0.324 and -0.508, respectively. In addition, the z-score in [2] was determined as 0.899.

As to `N#Cc1ccc(NN2C(C(O)CCc3ccccc3)C=CC3C(=O)N(c4ccccc4)C(=O)C32)cc1` (stereo not given), the composite z-score is -0.317 in test [1]; -0.111 in test [3]; 1.59 in test [4]; 0.0484 in [5]; 0.0785 in test [6]; 0.108 in [7]. Also, the composite z-score in test [8] is -0.428; in test [9], 2.95; in test [10], 0.969. In [2], the z-score was -0.123.

`CCN1C(C)=C(C(=O)OC)[C@@H](c2ccccc2)N2C(=O)[C@](O)(C(=O)OC)[C@@H](c3ccccc3)C(C(C)=O)=C12`: the composite z-score was -0.0269 in [1]; 0.784 in [3]; -0.693 in test [4]; -0.0342 in test [5]; -0.0125 in test [6]; -0.262 in test [7]. For the same compound, the composite z-score in test [8] was 0.19; in [9], 0.0025; in [10], -0.576. For the same compound, the z-score in test [2] is -0.279.

As for `CN(C)C(=O)[C@@]1(Cc2ccccc2N=[N+]=[N-])N=C(c2ccc(OCCCO)cc2)O[C@H]1c1ccccc1CN=[N+]=[N-]`, the composite z-score in [1] was determined as 0.646; in [3], 0.048; in test [4] it was 2.51; in test [5], 1.22; in test [6], 0.13; in test [7] it was 0.721. The composite z-score in test [8] is 1.78; in test [9] it was 3.11; in test [10] it was 2.96. Besides, the z-score in test [2] was -2.12.

Take `O=C/C=C/c1ccc(/C=C/c2ccccc2)cc1`: the composite z-score in test [1] was -1.48; in test [3] it was 0.0281; in test [4], -0.858; in test [5], -0.584; in [6] it was -0.0585; in test [7] it was -0.0886. In addition, the composite z-score in test [8] is -0.489; in test [9] it was 0.2; in test [10], 0.129. Also, the z-score in test [2] turned out to be 0.783.

As for `C=CCC(OC(C)=O)[C@@H]1[C@@H](N(Cc2cc3ccccc3o2)C(=O)Cc2ccc(F)cc2)c2cc(OCCCO)ccc2N1C(=O)c1ccc(-c2ccccc2)cc1` (stereo not given in full), the composite z-score is -0.524 in test [1]; -0.159 in test [3]; -0.302 in test [4]; 1.14 in [5]; -0.154 in test [6]; 0.0141 in test [7]. Also, the composite z-score in [8] was 0.389; in [9] it was -0.467; in [10], 0.208. Besides, the z-score in test [2] was 0.591.

With `CC(C)[C@H]1NC(=O)[C@@]23C(=O)N[C@@H](Cc4ccccc4)C2[C@H](C)[C@@]2(C)O[C@H]2C3/C=C/C/C=C\CNC(=O)[C@H](C)NC1=O` (stereo not given in full), the composite z-score was -0.473 in [1]; -0.796 in [3]; -0.703 in [4]; -0.751 in test [5]; -0.284 in [6]; -0.367 in [7]. Besides, the results for the composite z-score in [8], in test [9] and in [10] were -0.32, -0.198 and -1.12, respectively. Also, the z-score in test [2] came to 0.631.

Take `COc1cccc([C@@H]2[C@@H](C)CC[C@H]3C(=O)N(C)[C@@H](C(C)C)C(=O)N23)c1`: the composite z-score was 0.148 in test [1]; 0.375 in test [3]; -0.169 in [4]; -0.562 in test [5]; -0.204 in test [6]; -0.0011 in [7]. Also, the values for the composite z-score in test [8], in test [9] and in test [10] were -0.141, 1.11 and 0.0641, respectively. Moreover, the z-score in test [2] is 0.512.

Regarding `Cc1ccc(S(=O)(=O)c2cc3oc2CC[C@@H](CO)NC(=O)N(C)Cc2cn(nn2)C[C@H](Cc2ccccc2)NC3=O)cc1`, the composite z-score in test [1] was -0.398; in test [3] it was -0.587; in test [4], 0.212; in test [5], 0.175; in test [6], -0.1; in [7], 0.483. In addition, the composite z-score was found to be 0.402 in test [8], 0.781 in test [9] and 0.513 in test [10]. The compound further came in with a z-score in test [2] of -0.376.

`COC(=O)[C@@]1(Cc2ccccc2CN=[N+]=[N-])N=C(c2ccc(OCCCO)cc2)O[C@H]1c1ccccc1N=[N+]=[N-]`: the composite z-score is 1.02 in [1]; -0.453 in test [3]; 0.173 in test [4]; -0.17 in test [5]; -0.129 in test [6]; -0.203 in [7]. Further, the composite z-score in test [8] worked out at 2.32; in test [9], 0.0753; in test [10] it was 0.45. This compound also yielded a z-score in test [2] of -1.53.

Regarding `CCCNC(=O)[C@@]1(Sc2ccc(C)cc2)CC(=O)N(Cc2ccccc2Cl)[C@@H]1c1ccc(CO)cc1`, the composite z-score in [1] is 0.658; in test [3], 0.546; in test [4], 0.857; in test [5] it was 1.03; in [6], -0.0478; in [7], 0.0407. Also, the composite z-score worked out at 0.0021 in test [8], 0.574 in test [9] and 2.05 in test [10]. In [2], the z-score is -2.42.

In the case of `Cc1ccccc1C(O)C1C=CC2C(=O)N(c3ccccc3)C(=O)C2N1Nc1ccc(C#N)cc1` (stereo not given), the composite z-score in test [1] was 1.22; in test [3], 0.588; in [4] it was 2.68; in test [5], 1.27; in [6] it was 0.24; in test [7], 0.333. In addition, the composite z-score in test [8] came to 2.26; in test [9], 3.02; in test [10], 1.94. Besides, in [2], the z-score was -0.15.
